This passage reports AC50 and outcome results from PubChem BioAssay (EPA / NIEHS).

Read-out in assay [1]: TIMP metallopeptidase inhibitor 2 (TIMP2), TIMP2 (gene 7077)
The experiment in a line: BSK_KF3CT_TIMP2: BioMAP Diversity Plus: KF3CT Assay for TIMP metallopeptidase inhibitor 2 (TIMP2) Biomarker Activity (AID 2283071). To be noted: primary human keratinocytes with fibroblasts; actives raise or lower the signal. In outline: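 Human primary keratinocyte/foreskin fibroblast co-culture dosed with chemical and sampled at 24 h. TIMP-2 levels quantified by ELISA; bidirectional fitting against DMSO negative control as baseline.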

Read-out in assay [2]: Transforming growth factor beta 1 (TGFb1), TGFB1 (gene 7040)
The experiment in a line: BSK_KF3CT_TGFb1: BioMAP Diversity Plus: KF3CT Assay for Transforming growth factor beta 1 (TGFb1) Biomarker Activity (AID 2283072). The following applies: primary human keratinocytes with fibroblasts; actives raise or lower the signal. Put shortly: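 Human keratinocyte plus foreskin fibroblast primary co-culture, dosed with chemical for 24 h. TGF-b1 quantified by ELISA. Activity fitted bidirectionally against DMSO negative control as baseline.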

Read-out in assay [3]: C-C motif chemokine 2 (Homo sapiens) (UniProt P13500)
The assay can be described thus: BSK_KF3CT_MCP1: BioMAP Diversity Plus: KF3CT Assay for Monocyte Chemoattractant Protein 1 (MCP1/CCL2) Biomarker Activity (AID 2283073). To be noted: primary human keratinocytes with fibroblasts; actives raise or lower the signal. In outline:
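Keratinocytes and foreskin fibroblasts were co-cultured, dosed with chemical, and sampled 24 h later. MCP-1 was quantified by ELISA, and the endpoint was analyzed with bidirectional fitting using DMSO as negative control.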

Read-out in assay [4]: Matrix Metallopeptidase 9 (MMP9), MMP9 (gene 4318)
The experiment in a line: BSK_KF3CT_MMP9: BioMAP Diversity Plus: KF3CT Assay for Matrix Metallopeptidase 9 (MMP9) Biomarker Activity (AID 2283074).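 As to AC50: MMP9 protein level quantified by ELISA in the co-culture.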 The following applies: primary human keratinocytes with fibroblasts; actives raise or lower the signal. Put shortly:
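Human keratinocyte/foreskin fibroblast co-culture; compound added; 24 h; MMP-9 by ELISA; bidirectional fit vs DMSO baseline.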

Read-out in assay [5]: urokinase plasminogen activator (uPA), PLAU (gene 5328)
The experiment in a line: BSK_KF3CT_uPA: BioMAP Diversity Plus: KF3CT Assay for urokinase plasminogen activator (uPA) Biomarker Activity (AID 2283075). To be noted: primary human keratinocytes with fibroblasts; actives raise or lower the signal. In outline:
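ELISA readout of uPA, analyzed for signal gain or loss relative to DMSO, from a human primary keratinocyte–foreskin fibroblast co-culture measured 24 h after chemical treatment.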

Read-out in assay [6]: E-selectin (Homo sapiens) (UniProt P16581)
The assay can be described thus: BSK_LPS_Eselectin: BioMAP Diversity Plus: LPS Assay for Eselectin Biomarker Activity (AID 2283077). The following applies: primary human HUVEC with PBMC; actives raise or lower the signal. Put shortly:
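Signal of E-selectin, detected by ELISA, served as the endpoint; cells were umbilical vein endothelium with PBMC, read 24 h after treatment. DMSO defined baseline, and both increases and decreases were fitted.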

Read-out in assay [7]: Interleukin-8 (IL8), CXCL8 (gene 3576)
The assay can be described thus: BSK_LPS_IL8: BioMAP Diversity Plus: LPS Assay for Interleukin-8 (IL8) Biomarker Activity (AID 2283078). To be noted: primary human HUVEC with PBMC; actives raise or lower the signal. In outline:
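Endothelial cells and PBMC from human donors are co-cultured, treated with chemicals and LPS, then assayed for IL-8 by ELISA after 24 h. Parallel SRB staining (0.1% SRB after 10% TCA fixation, 560 nm) flags cytotoxicity.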

A short description of assay [8]: BSK_LPS_SRB: Viability Assessment in the BioMAP Diversity Plus: LPS Assay (AID 2283079).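 Also: total protein by sulforhodamine B absorbance as a cytotoxicity measure; measured one day after compound addition; fitted in both directions against DMSO so loss or gain of signal counts.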 The following applies: primary human HUVEC with PBMC. Put shortly: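 Overt cytotoxicity was gauged by sulforhodamine B total-protein staining in a primary human vascular endothelial and mononuclear cell co-culture 24 h post-dosing. Activity was fitted in both directions relative to DMSO.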

Read-out in assay [9]: Monocyte Chemoattractant Protein-1 (MCP1), CCL2 (gene 6347)
The experiment in a line: BSK_LPS_MCP1: BioMAP Diversity Plus: LPS Assay for Monocyte Chemoattractant Protein-1 (MCP1) Biomarker Activity (AID 2283081). The following applies: primary human HUVEC with PBMC; actives raise or lower the signal. Put shortly:
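LPS-stimulated HUVEC/PBMC co-culture; chemical, 24 h; MCP-1 by ELISA; bidirectional fit vs DMSO; cytotoxicity via SRB (0.1% stain, 10% TCA fix, 560 nm) in parallel wells.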

The nature of assay [10]: BSK_LPS_PGE2: BioMAP Diversity Plus: LPS Assay for Prostaglandin E2 (PGE2) Biomarker Activity (AID 2283082). To be noted: primary human HUVEC with PBMC; actives raise or lower the signal. In outline:
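HUVEC plus PBMC co-culture stimulated with LPS; secreted PGE2 quantified by ELISA 24 h after chemical dosing. Activity fitted bidirectionally against DMSO as negative control and baseline; parallel SRB total-protein staining served as cytotoxicity check.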

Read-out in assay [11]: Macrophage colony-stimulating factor (MCSF), CSF1 (gene 1435)
The experiment in a line: BSK_LPS_MCSF: BioMAP Diversity Plus: LPS Assay for Macrophage colony-stimulating factor (MCSF) Biomarker Activity (AID 2283083). To be noted: primary human HUVEC with PBMC; actives raise or lower the signal. In outline:
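Compound is added to a human vascular primary co-culture of umbilical vein endothelium and blood mononuclear cells. After 24 h, M-CSF is quantified by ELISA. Signal changes are fitted in both directions against DMSO.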

Read-out in assay [12]: Tissue Factor, F3 (gene 2152)
The assay can be described thus: BSK_LPS_TissueFactor: BioMAP Diversity Plus: LPS Assay for Tissue Factor Biomarker Activity (AID 2283084). The following applies: primary human HUVEC with PBMC; actives raise or lower the signal. In outline: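 In this co-culture system of umbilical vein endothelium with PBMC, stimulated with LPS, cell-surface CD142 is detected by ELISA at 24 h. Endpoint values derive from bidirectional fitting, DMSO serving as baseline.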

Read-out in assay [13]: Tumor necrosis factor (Homo sapiens) (UniProt P01375)
The experiment in a line: BSK_LPS_TNFa: BioMAP Diversity Plus: LPS Assay for Tumour Necrosis Factor alpha (TNFa) Biomarker Activity (AID 2283085). The following applies: primary human HUVEC with PBMC; actives raise or lower the signal. Put shortly:
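Human umbilical vein endothelial cells co-cultured with PBMC were exposed to test chemical and TNFa measured by ELISA 24 h after dosing. Bidirectional curve fitting was done relative to DMSO as negative control and baseline.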

Read-out in assay [14]: Vascular cell adhesion molecule 1 (VCAM1), VCAM1 (gene 7412)
The experiment in a line: BSK_LPS_VCAM1: BioMAP Diversity Plus: LPS Assay for Vascular cell adhesion molecule 1 (VCAM1) Biomarker Activity (AID 2283086). To be noted: primary human HUVEC with PBMC; actives raise or lower the signal. Put shortly:
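Human umbilical vein endothelial cells co-cultured with peripheral blood mononuclear cells under LPS stimulation were exposed to test chemical for 24 h. VCAM-1 levels were then measured by ELISA, with bidirectional curve fitting relative to DMSO as negative control and baseline.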

Read-out in the next assay: CD38, CD38 (gene 952)
The assay can be described thus: BSK_SAg_CD38: BioMAP Diversity Plus: SAg Assay for CD38 Biomarker Activity (AID 2283087). The following applies: primary human HUVEC with PBMC; actives raise or lower the signal. Put shortly:
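Fluorescence ELISA of cell-surface CD38 served as the read-out, with either increase or decrease fitted against DMSO controls. Cells were a human umbilical vein endothelium plus PBMC co-culture under SEB/TSST-1 stimulation, measured 24 h after dosing.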

Read-out in assay [15]: CD40, CD40 (gene 958)
The assay can be described thus: BSK_SAg_CD40: BioMAP Diversity Plus: SAg Assay for CD40 Biomarker Activity (AID 2283088). The following applies: primary human HUVEC with PBMC; actives raise or lower the signal. Put shortly: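 Fluorescence ELISA read-out of CD40 from umbilical vein endothelium plus peripheral blood mononuclear cells, sampled 24 h after dosing. Values come from bidirectional curve fitting with DMSO as baseline.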

Read-out in another assay: CD69, CD69 (gene 969)
The assay can be described thus: BSK_SAg_CD69: BioMAP Diversity Plus: SAg Assay for CD69 Biomarker Activity (AID 2283089). To be noted: primary human HUVEC with PBMC; actives raise or lower the signal. Put shortly: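 Endothelial/PBMC co-culture; chemical added; 24 h incubation; CD69 ELISA with fluorescence detection; bidirectional fit vs DMSO.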

Read-out in assay [16]: Monocyte Chemoattractant Protein-1 (MCP1), CCL2 (gene 6347)
The assay can be described thus: BSK_SAg_MCP1: BioMAP Diversity Plus: SAg Assay for Monocyte Chemoattractant Protein-1 (MCP1) Biomarker Activity (AID 2283090). To be noted: primary human HUVEC with PBMC; actives raise or lower the signal. Put shortly: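 MCP-1 levels in the endothelial–PBMC SAg co-culture were quantified by ELISA at 24 h post-dosing; both increases and decreases versus DMSO scored. Cytotoxicity monitored by SRB total protein in parallel cultures.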

Read-out in assay [17]: CD40, CD40 (gene 958)
The assay can be described thus: BSK_LPS_CD40: BioMAP Diversity Plus: LPS Assay for CD40 Biomarker Activity (AID 2283076). The following applies: primary human HUVEC with PBMC; actives raise or lower the signal. Put shortly:
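CD40 signal, measured by ELISA, is fitted in both directions relative to DMSO vehicle. The system is an LPS-driven human vascular primary co-culture of endothelial cells and PBMC, sampled 24 h after compound addition.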

Read-out in assay [18]: Interleukin-1 alpha (IL1a), IL1A (gene 3552)
The assay can be described thus: BSK_LPS_IL1a: BioMAP Diversity Plus: LPS Assay for Interleukin-1 alpha (IL1a) Biomarker Activity (AID 2283080). The following applies: primary human HUVEC with PBMC; actives raise or lower the signal. In outline:
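Measured: IL-1 alpha via ELISA at 24 h in LPS-activated human umbilical vein endothelium–PBMC co-culture. Baseline: DMSO, bidirectional fitting.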

As a reminder, the AC50 is the concentration at which the activity in the assay is half-maximal.

Each structure is given as a SMILES string. The source made the active and inactive calls. The calls were made as follows: active = hit-call score of the fitted dose curve at least 0.9, where 1 is the maximum; inactive = score below 0.9.

Chain of E-selectin (Homo sapiens) (P16581 whole entry, looked up): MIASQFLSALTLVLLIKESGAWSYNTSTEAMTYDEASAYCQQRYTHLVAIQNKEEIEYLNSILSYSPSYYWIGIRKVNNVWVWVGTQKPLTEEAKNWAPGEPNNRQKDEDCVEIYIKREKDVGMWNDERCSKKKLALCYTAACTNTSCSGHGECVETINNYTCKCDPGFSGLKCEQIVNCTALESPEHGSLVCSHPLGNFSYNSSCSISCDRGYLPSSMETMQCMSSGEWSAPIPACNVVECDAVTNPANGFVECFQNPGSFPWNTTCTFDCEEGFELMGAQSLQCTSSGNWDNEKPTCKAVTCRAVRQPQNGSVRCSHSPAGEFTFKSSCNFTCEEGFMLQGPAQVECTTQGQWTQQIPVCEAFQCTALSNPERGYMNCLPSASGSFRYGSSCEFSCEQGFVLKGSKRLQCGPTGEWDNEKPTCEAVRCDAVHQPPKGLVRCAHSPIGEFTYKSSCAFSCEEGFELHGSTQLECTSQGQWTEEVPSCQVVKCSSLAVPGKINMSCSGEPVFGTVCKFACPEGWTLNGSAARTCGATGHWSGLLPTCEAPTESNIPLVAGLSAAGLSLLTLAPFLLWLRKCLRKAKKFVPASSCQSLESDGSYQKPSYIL
Chain of Tumor necrosis factor (Homo sapiens) (P01375 whole entry, looked up): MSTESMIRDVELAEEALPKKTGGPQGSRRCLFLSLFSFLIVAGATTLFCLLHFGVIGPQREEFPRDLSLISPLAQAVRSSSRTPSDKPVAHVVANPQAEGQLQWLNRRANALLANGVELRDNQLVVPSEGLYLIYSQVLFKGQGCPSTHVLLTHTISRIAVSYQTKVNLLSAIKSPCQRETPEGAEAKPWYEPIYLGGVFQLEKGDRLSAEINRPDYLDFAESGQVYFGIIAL

Regarding `CCCCCCCC1CCCC1=O` (stereo not given), the AC50 is 31.3 µM (active) in assay [1]; 36.3 µM (active) in assay [2]; 31.5 µM (active) in assay [3]; 28.7 µM (active) in assay [4]; 35.6 µM (active) in assay [5]. Moreover, the outcome in assay [6], in assay [7], in [8], in [9], in assay [10] and in [11] was inactive. For the same molecule, the outcome was “inactive” in assay [12]; “inactive” in assay [13]; “inactive” in assay [14]; “inactive” with CD38, CD38 (gene 952); “inactive” with CD40, CD40 (gene 958) [15]; “inactive” in the assay with CD69, CD69 (gene 969). Further, in assay [16], the result was inactive.

With `OCCN1CCOCC1`, the outcome was “inactive” in assay [1]; “inactive” in [2]; “inactive” in assay [3]; “inactive” in [4]; “inactive” in assay [5]; “inactive” with CD40, CD40 (gene 958) [17]. The result in [6], in assay [7], in assay [8], in assay [9], in assay [10] and in assay [11] was inactive. The outcome in assay [12] is “inactive”; in [13], “inactive”; in assay [14], “inactive”; with CD38, CD38 (gene 952) it was “inactive”; with CD40, CD40 (gene 958) [15], “inactive”; in the assay with CD69, CD69 (gene 969), “inactive”. For the same molecule, in assay [16], the outcome was inactive.

Turning to `CCOC(=O)C=Cc1ccccc1`, the outcome in assay [1], in assay [2], in assay [3], in [4], in assay [5] and in assay [6] was inactive. The result in assay [7], in assay [8], in assay [9], in [10], in [11] and in assay [12] was inactive. Moreover, the outcome in assay [13] is “inactive”; in assay [14], “inactive”; with CD38, CD38 (gene 952) it was “inactive”; with CD40, CD40 (gene 958) [15], “inactive”; with CD69, CD69 (gene 969) it was “inactive”; in [16], “inactive”.

Consider `C=C(C)C(N)=O`, for which the result in assay [1], in [2], in assay [3], in assay [4], in [5] and in assay [6] was inactive. Besides, the outcome in assay [7], in assay [8], in assay [9], in assay [10], in assay [11] and in assay [12] was inactive. The outcome was “inactive” in assay [13]; “inactive” in assay [14]; “inactive” with CD38, CD38 (gene 952); “inactive” in the assay with CD40, CD40 (gene 958) [15]; “inactive” with CD69, CD69 (gene 969); “inactive” in [16].

As to `CC=CC(=O)C1=C(C)C=CCC1(C)C`, the outcome in [1], in assay [2], in assay [3], in assay [4], in assay [5] and in assay [6] was inactive. Also, the outcome in assay [7], in assay [8], in [9], in assay [10], in [11] and in assay [12] was inactive. Also, the outcome in [13] was “inactive”; in [14], “inactive”; with CD38, CD38 (gene 952), “inactive”; with CD40, CD40 (gene 958) [15], “inactive”; with CD69, CD69 (gene 969), “inactive”; in assay [16] it was “inactive”.

`O=C1OC2(c3ccc(O)cc3Oc3cc(O)ccc32)c2ccccc21`: the result in [1], in assay [2], in assay [3], in assay [4], in [5] and in assay [6] was inactive. Moreover, the result in assay [7], in assay [8], in [18], in assay [9], in assay [10] and in assay [11] was inactive. Besides, the outcome in assay [12] was “inactive”; in [13], “inactive”; in assay [14], “inactive”; with CD38, CD38 (gene 952) it was “inactive”; with CD40, CD40 (gene 958) [15], “inactive”; with CD69, CD69 (gene 969) it was “inactive”. Besides, the outcome in [16] was inactive.
